Data on 103 compounds can be found in ChEMBL document CHEMBL3988442, “University of Dundee, Small-Polar-MMV Screening Library” (2021).

Out of some 48,000 compounds screened, about 13,000 (27%) showed an effect of 50% or more. The list shows a part of the results.

The test has as its system Wolbachia pipientis. Put plainly: Anti-Wolbachia Cell-Based Screen. Type of test: functional. More on the design: scale not given: in the data most compounds retested in dose-response had high values. Conditions: 5 µM.
Take `CCc1ccccc1OC1CN(C(=O)CN(C)Cc2cccnc2)C1`: the “Percent Effect” value was determined as -4.322%.
`COc1nc2c(cc1C(=O)NCc1noc(Cc3cccs3)n1)CCC2`: the “Percent Effect” value is -29.09%.
The result for `CNC(=O)[C@H]1C[C@@H]2CN(C(=O)c3ccccn3)C[C@@H]2N1S(C)(=O)=O.O=C(O)C(F)(F)F` reads 96.47%; that for `O=C1NCCN2CCN(C(=O)NCCc3ccccc3)CC12` (stereo not drawn), -9.412%; that for `FC(F)(F)c1nnc2n1CCN(c1nc(C3CC3)ns1)C2`, 7.167%.
Under `COCC(=O)NCC[C@H]1CC(C)(C)Oc2ccccc21` stands 119%; under `Cc1nc2c(c(NCc3ccccc3)n1)CCN(C(=O)C1CCC1)CC2`, -5.333%; under `c1cc(C2CCCN2Cc2nnnn2C2CC2)cs1` (stereo not drawn), -19.47%.
Under `NC(=O)NCCC(=O)N1CCC(c2cc(-c3ccccc3Cl)n[nH]2)CC1` stands -13.9%.
For the compound `Cc1ncc(CN2CCOC(CN(C)c3cccnn3)C2)s1` (stereo not drawn), the “Percent Effect” value turned out to be -7.672%.
Regarding `Cn1cnn(Cc2c(F)cccc2Br)c1=O`, the “Percent Effect” value was 12.84%.
For `O=C(O)c1cccnc1CN1CCCC1CCc1ccccc1` (stereo not drawn), the “Percent Effect” value amounted to 101.7%.
Under `Cn1ccnc1SCc1nc(C(C)(C)NC(=O)OC(C)(C)C)no1` stands 4.931%.
The result for `Cc1nc(CN2CCC(C(=O)N(C)C3CCC(C)CC3)CC2)cs1` (stereo not drawn) reads -8.684%; that for `CC1(C(=O)N2CCOCC2)CN(Cc2cccnc2)CCO1` (stereo not drawn), 65.44%.
Consider `CN(C)C(=O)CN1CCOCC2(CCN(c3ncc(F)cn3)CC2)C1.O=C(O)C(F)(F)F`, for which the “Percent Effect” value is listed as 94.37%.
The result for `Cc1nc(NC(=O)N(C)Cc2ccoc2)nn1C` reads -1.976%.
As to `CCc1nccn1C1CCCN(C(=O)c2ccc(-n3ccnc3)cc2)C1` (stereo not drawn), the “Percent Effect” value is 94.46%.
The result for `CN(CCc1ccccc1)C(=O)c1cccnc1OCC(F)(F)F` reads 147.6%; that for `COC1CCN(C(=O)Cc2csc(-c3ncccn3)n2)CC1`, -12.9%; that for `Cc1cnn(CCCn2ncc(N3CCC(CN)C3)cc2=O)c1` (stereo not drawn), -3.735%.
The result for `CCc1nc(C)c(C(C)N(C)CCOC)s1` (stereo not drawn) reads -4.092%; that for `Cc1oc(C)c(C(=O)Nc2ccccn2)c1C`, 13.13%; that for `O=C1C[C@H]2CC[C@@H](CN1)N2C(=O)CCc1ccsc1`, 104.7%.
The result for `CCNC(=O)N1CCC(Cc2cccc(C(N)=O)c2)C1` (stereo not drawn) reads 4.026%.
On to `Cc1ccc(S(=O)(=O)Nc2cnn(C3CCOCC3)c2)cc1C`, for which the “Percent Effect” value turned out to be 113.9%.
Under `Clc1ccccc1C1(c2ccnc(CC3CC3)n2)CCNCC1` stands 5.526%; under `COc1cccc2c1OCC(NCCc1cnn(-c3ccccc3)c1)C2` (stereo not drawn), -5.519%; under `Cc1c[nH]nc1C1CCN(c2cnccn2)C1` (stereo not drawn), 87.37%.
Under `Cc1cc(SC(C)(C)C)ccc1NC(C)C(=O)NC(N)=O` (stereo not drawn) stands 0.5682%; under `NC(=O)c1cccc(CCNCc2cnc(-c3cccs3)s2)c1`, -4.854%; under `O=C(O)C(F)(F)F.O=S(=O)(C1CC1)N1CCO[C@H]2[C@@H](Oc3ncccc3F)CC[C@@H]21`, 120.5%.
The result for `O=C(C1CCC1)N1C[C@@H]2CN(Cc3ccncc3)C(=O)[C@@H]2C1.O=C(O)C(F)(F)F` reads 108.5%.
With `COCCC(=O)N1CCN(CC(C)C)c2nc(C)ccc2C1.O=C(O)C(F)(F)F`, the “Percent Effect” value is 6.482%.
The result for `O=C(C[S+]([O-])Cc1cccc(F)c1)NC1CCCC1` (stereo not drawn) reads -2.524%; that for `Cl.Cl.O[C@@H]1C[C@@](CNCc2ccc(Cl)cc2)(COc2cccnc2)C[C@@H]1O`, -11.4%; that for `COCCOC1CCN(C(=O)NCc2coc3ccccc23)CC1`, -1.148%.
Regarding `CCC(NC(=O)CS(=O)(=O)C1CCCC1)c1cc(F)ccc1F` (stereo not drawn), the “Percent Effect” value came out at -16.07%.
Regarding `CN(Cc1ccsc1)C(=O)COC(=O)c1cc(Cl)c[nH]1`, the “Percent Effect” value amounted to 107.8%.
Under `Cc1nnsc1CN(C)C(=O)CN1CC2(CCNCC2)OC1=O` stands -6.607%; under `O=C(Nc1cccnc1)Nc1cccc(CN2CCC(O)CC2)c1`, -1.395%; under `O=C1CC(c2ccc(C(=O)O)cc2)c2ncn(-c3ccc(F)cc3)c2N1` (stereo not drawn), -3.148%.
Under `Cc1ccsc1C(=O)NCC1COCc2c(C)nnn2C1` (stereo not drawn) stands -4.017%; under `O=C(C1CCOCC1)N1C[C@@H]2[C@@H](C1)OCC(=O)N2Cc1ccncc1.O=C(O)C(F)(F)F`, -1.521%.
In the case of `CC(C(=O)N(C)Cc1ccc(Br)o1)n1cccn1` (stereo not drawn), the “Percent Effect” value turned out to be 0.6222%.
Under `COCCOCC(=O)Nc1ccc(C)cc1Br` stands 93.08%.
Under `CN1CCCC[C@@H]2[C@H]1[C@@H](c1ccccc1)CCN2C(=O)c1ccncc1` stands 88.59%.
Take `CC(C)c1noc(CCC(=O)N2CCCC(n3ccnc3)C2)n1` (stereo not drawn): the “Percent Effect” value is on record as 13.44%.
The result for `O=C(O)C(F)(F)F.O=C1[C@H]2CN(c3ncccn3)C[C@H]2CN1Cc1ccncc1` reads 3.817%.
Consider `c1cnc(-c2nc(CN3CCC(c4ccn[nH]4)CC3)cs2)nc1`, for which the “Percent Effect” value is given as -2.472%.
The result for `Cc1ccccc1C(=O)NC[C@@H]1CCN(C(=O)C2(O)CCCC2)C[C@H]1O` reads -6.733%.
The result for `Cc1nc2cc(OCc3nc(C(=O)NC(C)(CO)CO)co3)ccc2s1` reads 17.49%.
For `OCc1cc2ccccc2nc1NCC1CC1`, the “Percent Effect” value was found to be 2.516%.
Under `O=C(O)C(F)(F)F.O=C1C[C@@H]2[C@H](CCN2Cc2ccco2)N1c1ccsc1` stands 5.007%; under `COc1ccc(NC(=O)Cn2nc(C)ccc2=O)cc1OC`, 11.2%; under `COC(=O)C1CN(Cc2ccccc2C(C)(C)C#N)CCO1` (stereo not drawn), 1.007%.
In the case of `Cc1cnc(C(=O)N2CCC3(CC2)CC(c2ccncc2)C(=O)N3)cn1` (stereo not drawn), the “Percent Effect” value is reported as -2.987%.
On to `Cc1ccc(CN2CCOC3(CCCN(C(=O)c4ccco4)C3)C2)o1` (stereo not drawn), for which the “Percent Effect” value was found to be -7.626%.
Turning to `Cc1cccc(N(CCC(N)=O)C(=O)c2cc(-n3cccn3)ccn2)c1`, the “Percent Effect” value was -21.32%.
The result for `O=C(c1ncoc1C1CCCO1)N1CCCC2(CCCCC2)C1` (stereo not drawn) reads -7.896%; that for `CC(C)NC(=O)N1Cc2nccn2CC(COc2cccnc2)C1.O=C(O)C(F)(F)F` (stereo not drawn), 96.94%; that for `Cc1oc(C(C)C)cc1C(=O)N1C[C@H]2CC[C@@H]1CN(C(=O)N(C)C)C2`, -18.45%.
Under `Cc1cnc(C(=O)NCC2Cc3ccccc3O2)cn1` (stereo not drawn) stands -10.72%; under `COc1ccc(CNCCc2cccc(C(N)=O)c2)cc1C`, -2.965%; under `NC(=O)C1CCCN1CCCc1ccc(Cl)cc1` (stereo not drawn), -0.6682%.
Under `CCCc1nc(NCCCO)c2c(n1)c(C)nn2CC` stands 2.078%; under `Nc1nccc(-c2cccc3ccnn23)n1`, -5.19%; under `CC(C)c1ccccc1NC(=O)N1C[C@@H]2CC[C@H](C1)N(C)C2=O`, -22.21%.
Take `CCn1ncnc1CN1CCc2[nH]cnc2C1CCc1ccccc1` (stereo not drawn): the “Percent Effect” value is given as 5.135%.
The result for `Cc1nnc(CN(C)CCCOc2cccc(Cl)c2)o1` reads -9.851%; that for `Cc1ccc(CN(Cc2ncc[nH]2)C2CC(C)(C)NC(C)(C)C2)o1.O=C(O)CC(O)(CC(=O)O)C(=O)O`, 124%; that for `N#Cc1ccc(CNC(=O)NC2CCCN(c3ncccn3)C2)cc1` (stereo not drawn), 10.08%.
The result for `OCc1ccc(CN2CCC(n3cc(-c4ccsc4)nn3)CC2)o1` reads -3.234%.
Under `C1CCC(c2nnc3sc(C4CCOC4)nn23)C1` (stereo not drawn) stands 100.6%.
For `CC(c1nc(C(C)(C)C)no1)N1CCN(Cc2ccc(C#N)cc2)CC1` (stereo not drawn), the “Percent Effect” value is on record as 107.5%.
The result for `Cc1ccc(C)c(OCCNC(=O)C2CCOC2)c1` (stereo not drawn) reads -7.675%; that for `CC(=O)N1CCCC(c2ccc3sc(N)nc3n2)C1` (stereo not drawn), 125%.
Under `COc1ncccc1CNC(=O)c1cccc(C)n1` stands 6.477%; under `COCC1Cn2nnc(-c3cnn(C)c3)c2CN1Cc1ccoc1.O=C(O)C(F)(F)F` (stereo not drawn), 100.4%.
The result for `CCC[C@@H]1CN(C(=O)CCc2ccco2)C[C@H]1NS(C)(=O)=O` reads -2.62%.
As for `CC(=O)N1CCN([C@@H]2CC[C@@H](NC(=O)c3cncc(C)c3)[C@H]2O)CC1`, the “Percent Effect” value is -9.247%.
The result for `Cc1nc(C)n(CC2CCCCN2CC(=O)Nc2cc(C)on2)n1` (stereo not drawn) reads 106.4%.
Under `COc1cc(CNCc2c(C)nn(CC(C)C)c2N(C)C)ccn1` stands 90.35%; under `Cc1cnn(CCCNC(=O)NCCC(=O)Nc2ccccc2)c1`, 97.62%.
The result for `O=C(c1ccsc1)N1CCc2onc(CN3CCOCC3)c2C1` reads -3.104%; that for `Cc1noc(Cl)c1CCC(=O)N1CCN(c2ncccn2)CC1`, 8.959%; that for `COc1ccc2c(c1)CCCN2C(=O)CNCC1CN(C)CCO1` (stereo not drawn), 15.31%.
On to `Cc1cc(Cc2ccc(F)cc2)cc(C2CCCNC2)n1` (stereo not drawn), for which the “Percent Effect” value was found to be 73.78%.
Take `CCc1nc(NC(=O)NCCc2cccc(C)n2)nn1C`: the “Percent Effect” value is given as -4.482%.
Under `Cc1n[nH]c(C)c1CCNC(=O)C1CCCN(CC(N)=O)C1` (stereo not drawn) stands -16.53%.
For `Cc1ccnc2c1NC(=O)CN2C(=O)CCc1cccs1`, the “Percent Effect” value is recorded as 21.37%.
Under `CCOC(=O)N1CCN(c2nc(N3CCCC3)c3ccccc3n2)CC1` stands -6.467%.
The result for `CCOCC1CN(C(=O)C2CCOCC2)Cc2cnn(C)c21` (stereo not drawn) reads 76.58%.
The result for `O=C(O)C(F)(F)F.O=C(c1cscn1)N1CC[C@@H]2[C@@H]1CCN2CC1CCOC1` (stereo partly drawn) reads 116.3%; that for `COCCN1CCN(CC2(O)CCCCC2)CC1`, -7.115%; that for `Cc1noc(C)c1CNCC1CCCN1c1cccnn1` (stereo not drawn), 5.268%.
Regarding `CC(NC(=O)CSCC(=O)Nc1ccccc1)c1ccccc1` (stereo not drawn), the “Percent Effect” value is recorded as 5.031%.
The result for `Cc1cc(C(=O)N2CCCC3(C=Cc4ccccc4O3)CC2)cc(=O)[nH]1` (stereo not drawn) reads 7.842%.
With `CCCOc1cccc(NS(=O)(=O)c2cc(C(=O)O)cs2)c1`, the “Percent Effect” value is on record as 12.59%.
Turning to `CC(=O)NCCc1ccc(S(=O)(=O)N(C)C(C)CC(C)C)s1` (stereo not drawn), the “Percent Effect” value turned out to be 2.114%.
Under `F[C@@H]1CN(CC2CC2)C[C@@H]1OCc1nc2ncccc2[nH]1` stands -13.13%; under `CCSCCN1CCCN(S(C)(=O)=O)CC1`, 101%; under `Cn1c(C(F)(F)F)nn(CCNC(=O)CCc2ccccc2)c1=O`, 8.562%.
